Assay outcomes (PubChem BioAssay)
PLC-gamma1 inh: PLC-gamma1 enzyme inhibitors, primary screen, biochemical, fluorescence, purified enzyme. 1-phosphatidylinositol 4,5-bisphosphate phosphodiesterase gamma-1 (Homo sapiens), P19174. fluorogenic substrate. inhibition, % at 12.2 µM. 370,000 compounds, 0.84% hits. AID 720700, 2013
PLCb3 inh: human PLC-beta3 inhibitors, primary screen, biochemical, fluorescence; 1-phosphatidylinositol 4,5-bisphosphate phosphodiesterase beta-3 (Homo sapiens), Q01970; Purified PLC-beta3, fluorogenic substrate; inhibition, % at 12.2 µM; 370,000 compounds, 0.18% hits; in the data active means inhibition above about 11%;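 further: 0% = median of compound wells on plate and 100% = full blocker control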
MBD2 DNA inh: inhibitors of MBD2 binding to methylated DNA, primary screen, biochemical, TR-FRET, DNA-binding domain, human; Methyl-CpG-binding domain protein 2 (Homo sapiens), Q9UBB5; MBD2 binding to methylated oligonucleotide; inhibition, % at 4.4 µM; 370,000 compounds, 0.31% hits; AID 686964, 2013; in the data active means inhibition above about 13%
Target sequence (Q9UBB5 whole entry, looked up, the tested form may be a part): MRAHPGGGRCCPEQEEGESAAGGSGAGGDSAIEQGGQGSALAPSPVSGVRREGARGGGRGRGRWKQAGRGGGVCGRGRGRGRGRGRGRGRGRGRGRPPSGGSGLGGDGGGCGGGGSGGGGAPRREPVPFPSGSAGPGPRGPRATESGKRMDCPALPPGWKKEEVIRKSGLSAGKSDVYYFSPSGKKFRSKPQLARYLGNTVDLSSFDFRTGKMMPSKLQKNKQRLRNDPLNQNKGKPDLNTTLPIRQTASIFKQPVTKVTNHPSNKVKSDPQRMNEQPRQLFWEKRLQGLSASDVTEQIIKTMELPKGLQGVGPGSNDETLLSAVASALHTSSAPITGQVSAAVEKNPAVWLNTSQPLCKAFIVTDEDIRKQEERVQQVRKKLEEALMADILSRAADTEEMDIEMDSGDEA
LEDGF integ inh: blockers of LEDGF/p75-dependent integrase strand transfer – biochemical, TR-FRET, high throughput, primary screen; HIV-1 integrase (with human LEDGF/p75); AID 743269, 2014; TR-FRET IN-LEDGF/p75 DNA integration, Eu/Cy5; 370,000 compounds, 0.64% hits; inhibition, % at 3.7 µM;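 active means inhibition above the screen-wide mean plus 3 SD, cut at about 13% in these data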;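 further: signal is the Cy5 over europium emission ratio at 671 and 618 nm; 0% = plate median of compound wells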
UHRF1 binding: UHRF1 methylated DNA binding inhibitors, primary screen, counter-screen for MBD2 inhibitor project, biochemical, TR-FRET, human UHRF1, single concentration | inhibition, % at 4.4 µM | UHRF1 binding to methylated oligo | 370,000 compounds, 0.75% hits; in the data active means inhibition above about 21%;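 further: UHRF1 SRA domain binding a hemimethylated CpG hairpin DNA probe; 0% = median of test compound wells and 100% = reference inhibitor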
PLCgamma1 ctr: PLC-gamma1 enzyme inhibitors, counter-screen for PLC-beta3 inhibitor project, biochemical, fluorescence; shares compounds with PLC-gamma1 inh; inhibition, % at 12.3 µM; purified PLC-gamma1, fluorogenic substrate; AID 743258, 2014; 3,300 compounds, 3.1% hits
PLCbeta3 conf: PLC-beta3 inhibitor confirmation, biochemical, fluorescence, purified enzyme. AID 743261, 2014. 3,300 compounds, 1% hits. inhibition, % at 12.3 µM. shares compounds with PLC-gamma1 inh. fluorogenic substrate fluorescence; in the data active means inhibition above about 11%
Starred values were filed as active, the others as inactive; i = inactive; . = no result shown. Sampled rows, rich in hits. Any-hit rate of the full collection: about 2.4%. Unless noted, no stated cut-off is given here; in the data, active means inhibition above about 9.5%; inactive means the rest.

SMILES	PLC-gamma1 inh	PLCb3 inh	MBD2 DNA inh	LEDGF integ inh	UHRF1 binding	PLCgamma1 ctr	PLCbeta3 conf
Nc1ccc(-c2nc3ccc(N)cc3[nH]2)cc1	i	i	0.1	-6.3	-6.8	.	.
COc1ccc2c(c1)N[C@@](CCN1C(=O)c3ccccc3C1=O)(c1[nH]c3ccccc3c1CCN1C(=O)c3ccccc3C1=O)C2=O	2.6	2.0	0.1	-5.4	13.8	.	.
CCOC(=O)[C@]12CCCCC/C=C\1N(Cc1ccc(OC)cc1)C(=O)[C@H]2CC(=O)NCc1cccc(C(F)(F)F)c1	1.1	2.9	-4.8	-2.5	-1.1	.	.
CC(C)C[C@H]1COc2cccc(F)c2S(=O)(=O)N1Cc1cn(CCC2OCCO2)nn1	0.7	-1.5	1.1	-0.3	-0.1	.	.
O=C(O)CCNC(=O)c1ccc(Br)o1	12.1*	5.7	1.1	2.6	4.4	-6.2	-3.8
c1ccc2c(c1)OC(CCCN1CCCCC1)c1ccccc1S2 (stereo not drawn)	10.5*	4.2	-1.9	4.8	4.0	-4.5	0.9
CCCCC1CCC(c2nc(-c3ccccn3)no2)CC1 (stereo not drawn)	9.8*	3.4	1.3	2.5	2.2	-3.8	-3.8
CC(C)(C)Cc1c(-c2ccc(Cl)cc2)nc2ccc(Br)cn12	1.1	0.8	0.8	-0.8	11.3	.	.
O=C(CSc1nnc(-c2ccccn2)n1-c1ccc(Cl)cc1)Nc1cccc2ccccc12	0.6	0.9	-1.2	-0.9	-1.0	.	.
Cc1nc(-c2ccccc2)sc1-c1ccn[nH]1	-169.1	-213.4	-1.2	3.0	2.6	.	.
NC(=O)NC(=O)CN1C(=O)NC(c2ccccc2)(c2ccccc2)C1=O	10.8*	2.8	0.6	0.6	2.1	-3.4	-3.9
CCC(=O)c1ccc(OCC(O)CN2CCN(S(=O)(=O)N3CCCCC3)CC2)cc1 (stereo not drawn)	9.6*	1.3	0.8	4.1	-0.5	-5.4	-0.5
CCC1CCc2sc(C(=O)Nc3cc(S(=O)(=O)N4CCOCC4)ccc3OC)cc2C1 (stereo not drawn)	-8.4	-11.0	3.0	4.2	-1.0	.	.
CC(=O)c1c(C)n(CC(=O)NCc2ccc3c(c2)OCO3)c2ccccc12	11.4*	-4.8	3.4	0.2	1.1	-7.3	-2.0
CC(C)CC(=O)Nc1c2c(nn1-c1ccc(F)cc1)CSC2	8.7	12.4*	-4.2	2.6	3.1	-6.6	-5.3
O=[N+]([O-])c1ccccc1Nc1ccccc1[N+](=O)[O-]	10.1*	3.6	-6.2	-1.9	2.7	2.1	2.4
O=C(NCCCN1CCCC1=O)Nc1ccccc1Cl	3.8	-2.6	-0.3	1.9	1.2	.	.
COCCCNc1nc2c(c(=O)n(Cc3ccc(OC)cc3)c(=O)n2C)n1C	10.0*	2.7	-0.9	2.9	3.7	-2.0	-10.1
Cc1ccc(NC(=O)n2ncc3c(C)cccc32)c(C)c1	10.6*	-2.1	6.9	0.3	1.5	-6.1	-0.9
Cc1[nH]n(-c2ccccc2)c(=O)c1CCOC(=O)c1cccc(C(F)(F)F)c1	10.8*	5.5	-2.4	4.1	4.5	-8.2	-4.9
CCO[C@H]1OC(C(=O)N2CCN(Cc3ccc4c(c3)OCO4)CC2)=C[C@@H](c2csc3ccccc23)[C@@H]1CCCO	4.3	11.0*	-4.2	-0.4	-1.6	-1.4	-0.6
Cc1csc2c(NCCCN3CCOCC3)ncnc12	12.9*	-1.9	-9.3	4.9	2.4	-5.0	1.3
CCc1ccc(OC)c(S(=O)(=O)Nc2ccc(Cc3ccncc3)cc2)c1	14.1*	-4.4	3.8	7.5	3.9	-1.2	-0.2
CCOc1ccc(NC(=O)CN(C)C(=O)CCc2ccccc2Cl)cc1OCC	5.9	-2.1	5.6	0.9	0.2	.	.
O=[N+]([O-])c1ccc(C(=S)N2CCN(Cc3ccccc3)CC2)cc1	10.5*	3.3	0.1	-0.2	-0.2	0.0	1.6
SMILES	PLC-gamma1 inh	PLCb3 inh	MBD2 DNA inh	LEDGF integ inh	UHRF1 binding	PLCgamma1 ctr	PLCbeta3 conf
CC(=O)c1ccc(N(C(=O)c2csnn2)C(C(=O)NC2CCCC2)c2ccccc2)cc1 (stereo not drawn)	10.9*	3.0	2.9	6.9	5.1	-3.6	0.8
COc1ccc(F)cc1Cn1nc(C(=O)O)c2ccccc2c1=O	12.1*	0.8	-0.2	2.4	2.0	4.9	1.6
CC(C)(C)C(=O)OC12CCCN(C1)/C(=C/c1ccccc1)C2 (stereo not drawn)	2.9	2.5	-1.8	-2.0	3.2	.	.
CCOC(=O)c1c(C)nc2c(c1-c1ccc(OC)cc1)C(=O)CC(C)(C)C2	9.3	4.2	1.2	-2.0	0.8	.	.
Cc1cc(OCC(=O)OCC(=O)NCc2ccc3c(c2)OCO3)ccc1Cl	10.1*	-6.8	-0.5	3.7	1.1	-12.0	-2.9
CCCCCC[C@H](CC)CN(C(=O)Oc1ccccc1)c1ccccc1	-2.0	0.1	2.2	1.2	2.0	.	.
Cc1ccccc1NC(=O)/C=C/c1cccs1	2.0	-6.2	-2.8	-4.1	-1.0	.	.
COc1ccc(-n2c(COc3ccccc3)nnc2SCC(=O)Nc2ccccc2-c2ccccc2)cc1	5.0	5.4	-9.1	1.8	-1.4	.	.
O=C(NCc1ccc2c(c1)OCO2)C1COc2ccccc2O1 (stereo not drawn)	10.8*	4.9	-0.7	1.3	0.5	-5.3	-1.6
O=C(NCc1ccccc1Cl)C1CCCN(c2nc3ccccc3o2)C1 (stereo not drawn)	-1.0	-5.0	-1.2	0.3	2.3	.	.
COc1cccc(CNc2nc(NCC3CC3)nc3ccsc23)c1OC	10.0*	5.8	1.1	-2.7	3.1	-5.5	-1.8
COc1ccc(OCCCC(=O)Nc2ccc(N3CCOCC3)cc2)cc1	0.1	0.4	-2.1	-1.3	-0.6	.	.
COC(=O)[C@]12C[C@H](CC(=O)N3CCC(c4ccccc4)CC3)C(=O)N(CCC3=CCCCC3)C1=C[C@H](C1CCCC1)O[C@@H]2C	0.6	-0.1	5.1	-2.7	-1.7	.	.
Cc1nc(N2CCCCC2C)c2nnn(Cc3ccccc3)c2n1 (stereo not drawn)	0.0	2.9	-6.4	-1.2	-0.9	.	.
N#CC1(NC(=O)CSc2nc3ccccc3s2)CCCCC1	11.6*	4.5	-0.5	3.2	0.2	-1.9	4.8
